Seven molecules from PubChem BioAssay (NCI) can be followed below.

Compounds without any hit were thinned out: in the full panel of roughly 83,000, 20% have a hit.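 Percent growth is the endpoint: 0 to 100 indicates growth inhibition (40 means 60% inhibition), 0 means no net growth, and negative values indicate cell death.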 Values without a mark were called inactive. The source made the active and inactive calls. Rule for the calls: active = growth percent below 10; inactive = the rest.

What all share (test): NCI-60 one-dose screen, 48 h (100 = growth as untreated, 0 = no growth, -100 = all killed)
Holding throughout (conditions): 10 µM unless noted

Experiment [1] concerns HT29 colon.
Experiment [2] relates to SNB-75 CNS.
Experiment [3] relates to SNB-19 CNS.
The subject of experiment [4] is U251 CNS.
For experiment [5], the system named is PC-3 prostate.
The test system of experiment [6] is SK-MEL-5 melanoma.
The test system of experiment [7] is UACC-62 melanoma.
The test system of experiment [8] is LOX IMVI melanoma.
Experiment [9] concerns SK-MEL-28 melanoma.
Experiment [10] deals with SK-MEL-2 melanoma.
For experiment [11], the system named is EKVX NSCLC.
For experiment [12], the system named is SN12C renal.
Experiment [13] concerns UO-31 renal.
Experiment [14] relates to TK-10 renal.
For experiment [15], the system named is ACHN renal.
Experiment [16] has as its system CAKI-1 renal.
Experiment [17] deals with A498 renal.
Experiment [18] deals with CCRF-CEM leukemia.
For experiment [19], the system named is MOLT-4 leukemia.

For the molecule `O=C(/C=C/c1cccc(Cl)c1)c1cccc(OCCCCOc2cccc(C(=O)/C=C/c3cccc(Cl)c3)c2)c1`, the growth in experiment [1] was 76.1%; in [2], 77.8%; in experiment [3] it was 91%; in [4], 68.7%; in experiment [5] it was 92.2%; in [6], 98.6%. The growth was 72.8% in experiment [7]; 30.5% in [8]; 99.2% in experiment [9]; 103% in [10]; 106% in [11]; 92.9% in [12]. In addition, the growth was 72% in [13]; 109% in [14]; 100% in experiment [15]; 75.7% in experiment [16]; 96.9% in [17]; 84.4% in experiment [18]. Besides, in experiment [19], the growth is 89%.
On to `CCOC(=O)c1c2c(n3c1NCC3)-c1ccccc1C2=O`, for which the growth was 98.1% in [1]; 83.5% in [2]; 99.3% in [3]; 101% in experiment [4]; 91.1% in [5]; 93.3% in [6]. Further, the growth in experiment [7] is 98.6%; in experiment [8], 97.9%; in experiment [9], 103%; in experiment [10], 79.3%; in [11], 95.8%; in experiment [12], 98.3%. The growth in [13] was 39.8%; in experiment [14], 96.4%; in experiment [15], 97.3%; in experiment [16] it was 89.9%; in [17], 100%; in experiment [18] it was 85%. Also, the growth in experiment [19] is 87.8%.
`C=NNc1ccccc1`: the growth is 108% in experiment [1]; 90.9% in [2]; 93.8% in experiment [3]; 88.1% in experiment [4]; 98.8% in [6]; 50.2% in [7]. Besides, the growth in experiment [8] was 62.8%; in experiment [9] it was 117%; in experiment [10], 123%; in [11], 92.8%; in experiment [12], 89.6%; in experiment [13] it was 71%. The growth in [14] was 127%; in experiment [15], 78%; in [16], 84.1%; in experiment [17], 77.1%; in [18], 71.5%; in experiment [19], 105%.
For `Cn1cc(-c2csc(-c3cn(C(=O)OC(C)(C)C)c4ccccc34)n2)c2ccnc(Cl)c21`, the growth in [1] is 35.4%; in experiment [2], 46.8%; in experiment [3] it was 89.1%; in [4], 34.1%; in experiment [5] it was 40.5%; in experiment [6], 81.4%. The growth was 78.2% in experiment [7]; 52.8% in experiment [8]; 81.2% in [9]; 96.5% in [10]; 62.8% in experiment [11]; 58.4% in experiment [13]. The growth in experiment [14] was 52.8%; in [15], 32.7%; in [16], 80%; in experiment [17] it was 88.4%; in experiment [18], 61.7%; in experiment [19] it was 66.8%.
With `Cc1ncc(C(=O)Nc2ccc(CN3CCN(C)CC3)c(C(F)(F)F)c2)cc1C#Cc1cnc(N)c2cnccc12`, the growth in [1] was -43.1% (active); in [2], -90.6% (active); in experiment [3] it was 23.1%; in experiment [4], -20.7% (active); in [5], 41.7%; in experiment [6] it was -20.8% (active). For the same molecule, the growth in experiment [7] was -65.2% (active); in experiment [8] it was -90.1% (active); in experiment [9] it was -0.469% (active); in experiment [10], -85.3% (active); in [11], 21.5%; in [12], 11.7%. Further, the growth in experiment [13] was -30.1% (active); in experiment [14], -22.6% (active); in [15] it was -21.6% (active); in [16], -91.5% (active); in experiment [18] it was 10.3%; in experiment [19], 13%.
`O=C(CCl)Nc1ccc2c(Nc3cc(O)ccc3Cl)ncnc2c1`: the growth in experiment [1] was -74.5% (active); in experiment [2] it was -96.7% (active); in [3] it was -61.9% (active); in [4] it was -89.8% (active); in experiment [5], -74.4% (active); in experiment [6], -88.4% (active). Besides, the growth is -68.7% (active) in experiment [7]; -81.6% (active) in experiment [8]; -66.4% (active) in experiment [9]; -76.5% (active) in experiment [10]; -53.8% (active) in experiment [11]; -83.4% (active) in [12]. The growth in experiment [13] was -92.9% (active); in [14], -66.9% (active); in experiment [15] it was -98.3% (active); in [16], -86.1% (active); in experiment [17], 56.2%; in [18], -5.44% (active). The growth in experiment [19] was -24.4% (active).
Take `COc1cccc(/C=C/C(=O)c2cc3c(N)c(C(=O)Nc4ccccc4C)sc3nc2C)c1`: the growth in experiment [1] was -5.29% (active); in experiment [2], 12.8%; in [3], 11.4%; in [4] it was 7.49% (active); in experiment [5], 45.3%; in experiment [6] it was 52.4%. Further, the growth in [7] is 33.6%; in experiment [8], -65.9% (active); in experiment [9], 70.9%; in experiment [10], 27.3%; in [11] it was 91.7%; in experiment [12], 13.9%. Further, the growth in experiment [13] is 38.5%; in [14] it was 74.1%; in [15] it was 56.1%; in experiment [16] it was 32.2%; in experiment [17], 75.7%; in experiment [18], 9.22% (active). In experiment [19], the growth is 32.6%.
